Measured values reported in PubChem BioAssay (Tox21).
Several values for one entry are separate records, joined by “and”; a condition that tells them apart may be missing. Identical values can stand only once. Results filed as inconclusive are left out. Entries that show only a call come without a potency. Where a structure was tested more than once in an assay, its records may differ in their call. Activity calls are given as the source filed them. Calls come from the whole dose curve; as a rule, active = well fitted curve in the direction sought with a large enough effect in the repeat runs; inconclusive = weak or mixed curves; inactive = no such curve, though single readings can be large; an effect the other way counts as inactive or inconclusive.
Note: nearly all actives have a fitted effect of over 50% in size.
Potency is the fitted concentration of half-maximal effect.

Experiment: qHTS RealTime-Glo MT Cell Viability Assay in HepG2 cells - 24 hour (AID 1224867)
Conditions: RealTime-Glo luminescence; series mostly up to 76.8 µM
Method in brief: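 HepG2 cells were seeded at 600 cells/well together with NanoLuc luciferase and a cell-permeant prosubstrate, preincubated 5 h at 37 C/5% CO2, then pin-dosed with compounds in DMSO. Nonlytic luminescence from viable cells was read at each time point.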
In the case of `CCCCC/C=C/C=C/C=O`, the Potency was “inactive”.
In the case of `CC(CCC(=O)O)(c1ccc(O)cc1)c1ccc(O)cc1`, the Potency was “inactive”.
With `CCCc1c(OCCCCc2nn[nH]n2)ccc(C(C)=O)c1O` the Potency was “inactive”.
For `CNCCCC12CCC(c3ccccc31)c1ccccc12`, the Potency was 49 µM (active) and 23.9 µM (active).
For `CC(=O)Oc1ccccc1C(=O)Nc1ncc([N+](=O)[O-])s1`, the Potency was “inactive”.
In the case of `CN(C)c1nc(N(C)C)nc(N(C)C)n1`, the Potency was “inactive”.
For `CC(C)OC(=O)C(C)(C)Oc1ccc(C(=O)c2ccc(Cl)cc2)cc1`, the Potency was “inactive”.
In the case of `Nc1ccc(S(=O)(=O)Nc2cnc3ccccc3n2)cc1`, the Potency was “inactive”.
With `Cc1ccc(C(=O)c2cc(O)c(O)c([N+](=O)[O-])c2)cc1` the Potency was “inactive”.
For `Cc1[nH]c(=O)c(C#N)cc1-c1ccncc1`, the Potency was “inactive”.
In the case of `CN(C)CCC=C1c2ccccc2CCc2ccccc21`, the Potency was “inactive and 43.6 µM (active)”.
For `O=[N+]([O-])c1ccc2c(c1)Cc1ccccc1-2`, the Potency was “inactive”.
With `O=C(O)c1ccccc1Nc1cccc(C(F)(F)F)c1` the Potency was “inactive”.
With `COc1cccc2c1C(=O)c1c(O)c3c(c(O)c1C2=O)C[C@@](O)(C(=O)CO)C[C@@H]3O[C@H]1C[C@H](N)[C@H](O)[C@H](C)O1` the Potency was “inactive and 1.69 µM (active)”.
For `c1cc(N(CC2CO2)CC2CO2)ccc1OCC1CO1` (centres undefined), the Potency was “inactive”.
For `C[C@]12CCC(=O)C=C1CC[C@@H]1[C@@H]2C(=O)C[C@@]2(C)[C@H]1CC[C@]2(O)C(=O)CO`, the Potency was “inactive”.
In the case of `CCCCc1oc2ccccc2c1C(=O)c1cc(I)c(OCCN(CC)CC)c(I)c1`, the Potency was 39.2 µM (active) and 23.9 µM (active).
For `Oc1ccc(O)cc1`, the Potency was “inactive”.
For `O=C(c1ccc(OCCN2CCCCC2)cc1)c1c(-c2ccc(O)cc2)sc2cc(O)ccc12`, the Potency was 54.9 µM (active) and inactive.

Experiment: qHTS RealTime-Glo MT Cell Viability Assay in HEK293 cells - 32 hour (AID 1224868)
Conditions: RealTime-Glo luminescence; series mostly up to 76.8 µM
Method in brief: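 HEK293 cells were seeded at 600 cells/well together with NanoLuc luciferase and cell-permeant prosubstrate, preincubated 5 h at 37 C/5% CO2, then given compound in DMSO by pintool. Luminescence from viable-cell prosubstrate reduction was read repeatedly over 40 h.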
In the case of `CCCCC/C=C/C=C/C=O`, the Potency was “inactive”.
For `CC(CCC(=O)O)(c1ccc(O)cc1)c1ccc(O)cc1`, the Potency was “inactive”.
For `CC(=O)O[C@]1(C(C)=O)CC[C@H]2[C@@H]3C=C(Cl)C4=CC(=O)[C@@H]5C[C@@H]5[C@]4(C)[C@H]3CC[C@@]21C`, the Potency was 24.5 µM (active) and inactive.
For `CCCc1c(OCCCCc2nn[nH]n2)ccc(C(C)=O)c1O`, the Potency was “inactive”.
For `c1ccc2c(c1)c1cccc3ccc4cccc2c4c31`, the Potency was “inactive and 17.4 µM (active)”.
For `c1ccc2sc(SSN3CCOCC3)nc2c1`, the Potency was 21.8 µM (active) and 43.6 µM (active).
With `O=C(/C=C/C=C/c1ccc2c(c1)OCO2)N1CCCCC1` the Potency was 55.1 µM (active).
In the case of `COC(=O)C1=C(C)NC(C)=C(C(=O)OCCN(C)Cc2ccccc2)C1c1cccc([N+](=O)[O-])c1` (centres undefined), the Potency was 21.7 µM (active) and 16.9 µM (active).
With `CNCCCC12CCC(c3ccccc31)c1ccccc12` the Potency was 49 µM (active) and 23.9 µM (active).
For `O=C(Nc1ccc([N+](=O)[O-])cc1Cl)c1cc(Cl)ccc1O`, the Potency was 3.47 µM (active) and 928 nM (active).
In the case of `Cc1c(OCC(F)(F)F)ccnc1CS(=O)c1nc2ccccc2[nH]1` (centres undefined), the Potency was 19.5 µM (active) and 10.7 µM (active).
With `Nc1ncnc2nc[nH]c12` the Potency was “inactive”.
In the case of `CN(C)c1nc(N(C)C)nc(N(C)C)n1`, the Potency was “inactive”.
With `CN1C(C(=O)Nc2ccccn2)=C(O)c2ccccc2S1(=O)=O` the Potency was “inactive”.
With `CC(C)OC(=O)C(C)(C)Oc1ccc(C(=O)c2ccc(Cl)cc2)cc1` the Potency was 21.9 µM (active) and 10.7 µM (active).
In the case of `Nc1ccc(S(=O)(=O)Nc2cnc3ccccc3n2)cc1`, the Potency was “inactive”.
With `CC(C)(C)NC(=O)[C@H]1CC[C@H]2[C@@H]3CC[C@H]4NC(=O)C=C[C@]4(C)[C@H]3CC[C@]12C` the Potency was “inactive”.
For `Cc1ccc(C(=O)c2cc(O)c(O)c([N+](=O)[O-])c2)cc1`, the Potency was “inactive”.
In the case of `CC(C)=CCC/C(C)=C\CO`, the Potency was “inactive”.
In the case of `Cc1[nH]c(=O)c(C#N)cc1-c1ccncc1`, the Potency was “inactive”.
For `CN(C)CCN(Cc1cccs1)c1ccccn1`, the Potency was “inactive”.
With `O=C1OC2(c3cc(Br)c(O)c(Br)c3Oc3c2cc(Br)c(O)c3Br)c2c(Cl)c(Cl)c(Cl)c(Cl)c21` the Potency was “inactive”.
In the case of `O=[N+]([O-])c1ccc2c(c1)Cc1ccccc1-2`, the Potency was “inactive”.
For `O=C(O)c1ccccc1Nc1cccc(C(F)(F)F)c1`, the Potency was “inactive”.
For `S=C(NC1CCCCC1)NC1CCCCC1`, the Potency was 15.2 µM (active) and 21.9 µM (active).
For `COc1cccc2c1C(=O)c1c(O)c3c(c(O)c1C2=O)C[C@@](O)(C(=O)CO)C[C@@H]3O[C@H]1C[C@H](N)[C@H](O)[C@H](C)O1`, the Potency was 123 nM (active) and 213 nM (active).
For `c1cc(N(CC2CO2)CC2CO2)ccc1OCC1CO1` (centres undefined), the Potency was 24.6 µM (active) and 21.9 µM (active).
In the case of `C[C@]12CCC(=O)C=C1CC[C@@H]1[C@@H]2C(=O)C[C@@]2(C)[C@H]1CC[C@]2(O)C(=O)CO`, the Potency was “inactive”.
In the case of `Cc1cc2nc3c(=O)[nH]c(=O)nc-3n(C[C@H](O)[C@H](O)[C@H](O)CO)c2cc1C`, the Potency was “inactive”.
With `Nc1ccc(Nc2ccccc2)cc1` the Potency was 48.5 µM (active).
For `CCCCc1oc2ccccc2c1C(=O)c1cc(I)c(OCCN(CC)CC)c(I)c1`, the Potency was 34.9 µM (active) and 23.9 µM (active).
For `Nc1ccccc1N`, the Potency was “inactive”.
In the case of `Cc1cccc(N(C)C(=S)Oc2ccc3ccccc3c2)c1`, the Potency was “inactive”.
For `Brc1cc(Oc2cc(Br)c(Br)c(Br)c2Br)c(Br)c(Br)c1Br`, the Potency was “inactive”.
In the case of `O=C(c1ccc(OCCN2CCCCC2)cc1)c1c(-c2ccc(O)cc2)sc2cc(O)ccc12`, the Potency was 19.5 µM (active) and 23.9 µM (active).
